# Source: PubChem (National Center for Advancing Translational Sciences (NCATS))
# A selection: hits, their analogues and other compounds. The true share with any hit is near 6.9%.
# VDR inh = Inhibitors of the vitamin D receptor (VDR): qHTS. actives 0.93% (n = 400,000). Potency, µM, for inactives: max response, negative = inhibition, usual class: inhibitors. Vitamin D3 receptor (Homo sapiens), P11473. VDR-SRC2-3 peptide fluorescence polarization, 2 h; further: on the % scale 0 is the no-effect control and ±100 the full control effect
#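 Reagent solutions, kept cold and dark, are dispensed first; compounds are then pinned in at 23 nl, plates briefly spun, and incubated 2 h at ambient temperature. Inhibition of VDR–SRC2-3 peptide binding is read by fluorescence polarization.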
# BAZ2B block = qHTS Assay for Inhibitors of BAZ2B. AlphaScreen BAZ2B-H3K14Ac peptide displacement. Potency, µM (doses to about 114 µM), inactives show at the top dose activity change, negative = inhibition, actives largely listed as inhibitors. actives 4.4% (n = 360,000). AID 504333, 2011; further: on the % scale 0 is the no-effect control and ±100 the full control effect; nearly all actives have a fitted effect of over 60% in size
# Target sequence (Q9UIF8 whole entry, looked up): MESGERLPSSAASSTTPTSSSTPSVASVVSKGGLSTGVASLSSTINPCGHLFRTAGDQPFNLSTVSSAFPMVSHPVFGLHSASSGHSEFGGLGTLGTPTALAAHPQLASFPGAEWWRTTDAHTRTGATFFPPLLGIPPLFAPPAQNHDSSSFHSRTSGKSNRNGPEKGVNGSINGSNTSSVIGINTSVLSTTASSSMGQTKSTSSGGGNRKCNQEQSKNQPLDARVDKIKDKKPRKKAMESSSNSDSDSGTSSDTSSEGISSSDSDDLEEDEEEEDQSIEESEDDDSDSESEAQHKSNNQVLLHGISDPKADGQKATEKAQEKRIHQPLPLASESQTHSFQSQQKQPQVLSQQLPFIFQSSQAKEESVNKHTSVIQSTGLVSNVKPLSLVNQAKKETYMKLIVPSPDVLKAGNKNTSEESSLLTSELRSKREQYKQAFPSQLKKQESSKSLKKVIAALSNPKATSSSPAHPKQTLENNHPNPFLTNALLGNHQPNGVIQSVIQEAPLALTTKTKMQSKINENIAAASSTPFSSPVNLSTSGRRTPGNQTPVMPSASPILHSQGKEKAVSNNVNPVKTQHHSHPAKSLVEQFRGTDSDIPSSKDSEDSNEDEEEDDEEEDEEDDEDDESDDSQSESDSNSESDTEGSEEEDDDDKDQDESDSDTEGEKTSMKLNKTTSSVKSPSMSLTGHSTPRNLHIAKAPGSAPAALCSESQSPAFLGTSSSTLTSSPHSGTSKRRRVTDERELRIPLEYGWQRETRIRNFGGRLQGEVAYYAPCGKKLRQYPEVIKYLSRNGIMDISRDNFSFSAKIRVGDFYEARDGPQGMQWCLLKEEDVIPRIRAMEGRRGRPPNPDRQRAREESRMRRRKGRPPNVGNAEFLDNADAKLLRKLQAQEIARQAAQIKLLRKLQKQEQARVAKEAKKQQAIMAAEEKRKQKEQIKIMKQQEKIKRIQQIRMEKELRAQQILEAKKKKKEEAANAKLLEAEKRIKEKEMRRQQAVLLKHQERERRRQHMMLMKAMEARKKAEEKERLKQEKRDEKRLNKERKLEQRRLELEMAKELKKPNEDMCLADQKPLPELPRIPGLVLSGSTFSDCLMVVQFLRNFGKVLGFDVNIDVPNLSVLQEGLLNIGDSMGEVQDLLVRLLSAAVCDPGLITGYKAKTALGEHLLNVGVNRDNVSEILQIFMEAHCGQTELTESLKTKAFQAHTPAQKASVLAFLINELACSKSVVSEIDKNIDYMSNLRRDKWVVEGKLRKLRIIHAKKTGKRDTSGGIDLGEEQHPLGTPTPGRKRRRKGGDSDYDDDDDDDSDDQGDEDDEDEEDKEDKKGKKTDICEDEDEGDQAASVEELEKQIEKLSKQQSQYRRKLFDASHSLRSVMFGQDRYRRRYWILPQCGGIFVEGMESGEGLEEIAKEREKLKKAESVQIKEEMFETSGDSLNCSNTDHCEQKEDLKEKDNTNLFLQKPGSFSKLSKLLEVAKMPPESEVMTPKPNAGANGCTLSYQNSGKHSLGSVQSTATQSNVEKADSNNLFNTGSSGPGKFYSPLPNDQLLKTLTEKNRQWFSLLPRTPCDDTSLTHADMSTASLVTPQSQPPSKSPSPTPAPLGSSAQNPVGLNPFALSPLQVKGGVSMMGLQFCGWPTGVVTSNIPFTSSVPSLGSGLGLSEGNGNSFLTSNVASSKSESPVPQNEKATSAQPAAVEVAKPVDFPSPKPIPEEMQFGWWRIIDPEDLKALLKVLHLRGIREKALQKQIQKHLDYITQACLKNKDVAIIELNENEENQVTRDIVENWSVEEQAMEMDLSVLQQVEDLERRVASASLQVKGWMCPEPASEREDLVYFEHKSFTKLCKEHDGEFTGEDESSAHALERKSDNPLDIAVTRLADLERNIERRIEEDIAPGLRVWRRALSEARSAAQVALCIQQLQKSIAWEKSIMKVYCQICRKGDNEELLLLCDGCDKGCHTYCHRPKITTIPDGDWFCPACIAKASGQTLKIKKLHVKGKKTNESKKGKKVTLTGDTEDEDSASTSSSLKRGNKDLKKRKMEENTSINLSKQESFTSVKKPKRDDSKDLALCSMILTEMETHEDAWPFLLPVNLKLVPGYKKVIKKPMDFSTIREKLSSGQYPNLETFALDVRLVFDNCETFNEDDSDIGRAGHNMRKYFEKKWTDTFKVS
#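 Compounds, titrated to a top concentration of 110 uM, were incubated 30 min at room temperature with preformed BAZ2B/acetyl-K14 H3 peptide complex (50 nM each). Proximity signal was measured by AlphaScreen after 20 min with beads.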
# L3MBTL1 block = qHTS Assay for the Inhibitors of L3MBTL1; Lethal(3)malignant brain tumor-like protein 1 (Homo sapiens), Q9Y468; Potency, µM (top dose mostly 57.1 µM), for the others: at the top dose activity, negative = inhibition, usual class: inhibitors; AlphaScreen L3MBTL1–H3K9me1 peptide binding; actives 0.66% (n = 230,000); further: on the % scale 0 is the no-effect control and ±100 the full control effect; nearly all actives have a fitted effect of over 60% in size
#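 First, the protein-peptide complex forms for 30 min at room temperature (L3MBTL1 50 nM, biotinylated H3K9me1 peptide 75 nM). Next, compounds are pin-transferred and incubated 30 min. Finally, AlphaScreen beads are added and read after 30 min.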
# PLK1 PBD block = qHTS for Inhibitors of PLK1-PDB (polo-like kinase 1 - polo-box domain): Primary Screen; Plk1 PBD binding of FITC phosphopeptide, fluorescence polarization; actives 2.8% (n = 360,000); Potency, µM, without a hit: max response, negative = inhibition, hits mostly inhibitors; Serine/threonine-protein kinase PLK1 (Homo sapiens), P53350; further: series mostly up to about 57 µM; on the % scale 0 is the no-effect control and ±100 the full control effect; nearly all actives have a fitted effect of over 65% in size
# HP1b chromo inh = HTS for Inhibitors of HP1-beta Chromodomain Interactions with Methylated Histone Tails | AID 540317, 2011 | Chromobox protein homolog 1 (Homo sapiens), P83916 | Potency, µM (series often up to 114 µM), for the others: top-dose activity change, negative = inhibition, actives largely listed as inhibitors | actives 0.56% (n = 390,000) | AlphaScreen HP1-beta / biotin-H3K9me3 peptide binding; further: nearly all actives have a fitted effect of over 70% in size
#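 AlphaScreen: HP1-beta (50 nM) preformed 30 min with biotin-H3(1-18)K9me3 peptide (50 nM) in PBS pH 7.4, 0.01% Tween-20. Compound added for 30 min at RT, then streptavidin donor/nickel chelate acceptor beads (10 ug/mL) for 30 min.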
# JMJD2A Tudor = qHTS Assay for Inhibitors of JMJD2A-Tudor Domain; AlphaScreen JMJD2A-Tudor / H3K4me3 peptide binding; Potency, µM (doses to about 114 µM), for inactives: at the top dose activity change, negative = inhibition, hits mostly inhibitors; actives 4.4% (n = 390,000); further: on the % scale 0 is the no-effect control and ±100 the full control effect; nearly all actives have a fitted effect of over 50% in size
# Numbers without * were called inactive; ? = inconclusive; nt = not tested or not shown; [ ] = dose if it differs, or a comment. The call rests on the fitted dose curve; in most records, active means well fitted curve in the direction sought with a large enough effect; inconclusive means small, poorly fitted or top-dose-only effect, or another doubt; inactive means no such curve, though single readings can be large; an effect the other way counts as inactive or inconclusive. Potency means the concentration at half of the fitted maximal effect.
SMILES,VDR inh,BAZ2B block,L3MBTL1 block,PLK1 PBD block,HP1b chromo inh,JMJD2A Tudor
C=CC[C@H]1Cc2c(cccc2[N+](=O)[O-])[C@H](CC=C)N1,19.5%,39.8µM*,nt,-3.3%,25.9%,-30.8%
COc1ccc(N2CCN(C(=O)c3ccc4nc(N5CCCCC5)sc4c3)CC2)cc1,14.3%,39.8µM*,-15.4%,?,29.6%,-24.6%
COc1ccc(Br)cc1CNC(=O)C1CCCN(S(C)(=O)=O)C1 (stereo unspecified),0.9%,9.0%,6.7%,1.6%,11.8%,-9.8%
CCOc1cc(C(=O)Nc2cc3c(cc2N2CCCC2)n(C)c(=O)c(=O)n3C)cc(OCC)c1OCC,3.3%,-20.8%,nt,nt,25.2%,-21.9%
N#Cc1ccccc1S(=O)(=O)N1CCN(CC(O)c2ccccc2)CC1 (stereo unspecified),2.2%,50.1µM*,8.3%,1.6%,44.7µM*,2.24µM*
N=C1/C(=C/c2coc3ccccc3c2=O)C(=O)N=C2SC(c3ccco3)=NN12,?,70.8µM*,?,?,-32.9%,?
COc1ccccc1N=Nc1c(C)[nH]n(-c2ccccc2)c1=O,-13.6%,?,-4.6%,-8.6%,?,?
NC(=S)N/N=C/c1c(O)ccc2ccccc12,4.7%,2.51µM*,nt,-16.3%,42.7%,56.2µM*
O=C(Oc1cccccc1=O)c1ccccc1,14.1%,?,6.6%,-26.2%,10.9%,-29.4%
O=C(Cn1ncc2c3ccccc3n(Cc3cccc(Cl)c3)c2c1=O)NCc1cccs1,6.4%,-23.2%,nt,nt,16.4%,-25.8%
COc1cc(C(=O)O)c([N+](=O)[O-])c(OC)c1OC,-8.5%,-20.7%,6.6%,2.2%,42.3%,-12.1%
c1ccc(-c2n[nH]c3c2oc2ccccc23)cc1,3.5%,nt,nt,nt,nt,nt
Cc1nc(C(Cl)(Cl)Cl)nc2[nH]ccc(=O)c12,17.8µM*,-29.6%,-4.7%,26.7µM*,-9.9%,11.2µM*
COc1cccc(-c2nnc(NC(=O)c3ccc4ncsc4c3)o2)c1,?,79.4µM*,24.2%,-24.2%,25.1%,-19.6%
O=c1[nH]c(/C=C\c2cccc(F)c2)nc(O)c1[N+](=O)[O-],39.8µM*,0.4%,6.7%,0.4%,4.3%,-18.4%
Cc1ccc(C)n1-c1ccc(C(=O)NN)cc1,?,8.4%,11.4%,2.99µM*,10.7%,50.1µM*
Cc1oc2cc3oc(=O)cc(C)c3cc2c1C,-1.0%,-2.6%,nt,-0.2%,31.9%,6.0%
O=C(O)Cc1ccccc1C(=O)O,-5.4%,-4.1%,3.9%,2.8%,36.8%,-15.0%
N#Cc1c(-c2ccccc2)nc(SCc2ccc(Cl)cc2)[nH]c1=O,79.4µM*,-13.5%,nt,?,30.4%[57 µM],-16.2%
CCCc1nc2c(C)ccc(C)c2c(N)c1CC,4.2%,-28.3%,-5.9%,-4.5%,?,2.82µM*
CC(C)OCCCn1c(=O)c2ccccc2n2c(CCC(=O)NC3CCN(Cc4ccccc4)CC3)nnc12,15.7%,-5.6%,nt,-12.9%,43.6%,-10.6%
CC(=O)c1coc2c1cc(O)c1ccccc12,7.5%,7.6%,nt,-2.4%,9.5%,-12.1%
O=C(CCc1n[nH]c(=O)[nH]c1=O)N/N=C/c1ccco1,9.5%,50.1µM*,-6.3%,-12.4%,18.7%,-31.2%
CCCC/C=C/[C@H](C)[C@@](C)(COC(=O)c1ccc(Br)cc1)Cc1ccccc1,4.2%,nt,nt,nt,50.5%,11.7%
Cc1ccc(-n2nc(C)c3c2OC(N)=C(C#N)C3c2ccc(C)o2)cc1 (stereo unspecified),-43.0%,10µM*,?,-24.7%,-26.0%,11.2µM*
SMILES,VDR inh,BAZ2B block,L3MBTL1 block,PLK1 PBD block,HP1b chromo inh,JMJD2A Tudor
CCOCCOC(=O)C1=C(C)Nc2ccc(C)cc2S1,89.1µM*,?,-0.2%,?,-42.8%,14.1µM*
O=C(CSc1nc2ccccc2s1)CSc1nc2ccccc2s1,19.6%,-5.1%,nt,-6.2%,29.8%,5.8%
Cn1c(=O)oc2cc(S(=O)(=O)Nc3ccccc3)ccc21,-12.3%,-11.6%,-18.0%,21.2µM*,-11.0%,?
CN1CCN(C2(CNC(=O)c3ccc([N+](=O)[O-])cc3)CCCCC2)CC1,-3.4%,13.8%,nt,nt,39.6%,-8.9%
Cc1ccc(C(=O)O)cc1-c1ccc(/C=C2\SC(=O)N(CC(=O)Nc3ccccc3)C2=O)o1,17.2%,22.4µM*,?,?,?,35.5µM*
Cc1ccc(NC(=S)NNc2ccc(C(=O)O)cc2[N+](=O)[O-])cc1C,-22.4%,nt,nt,?,50.1µM*,7.94µM*
Cc1ccccc1C(=O)Nc1ccc(N2CCCC2)cc1,6.4%,?,-12.7%,3.0%,-12.7%,28.2µM*
COc1ccccc1NC(=O)Cn1nnc(C(=O)Nc2ccccc2Br)c1N,11.3%,8.5%[57.1 µM],nt,nt,24.4%,-19.1%
CCc1cc(C(=O)Nc2c(C)nn(Cc3ccc(C)cc3)c2C)no1,-0.6%,-1.0%,nt,nt,4.0%,-13.0%
CCCCCCCC1Cc2ccccc2C(C(C(=O)OC)C(=O)OC)N1C(=O)OC (stereo unspecified),-0.1%,nt,nt,nt,nt,nt
O=C(Nc1ccc(N2CCCC2)cc1)C(Cl)c1ccccc1 (stereo unspecified),44.7µM*,50.1µM*,-7.3%,-29.0%,44.7µM*,28.2µM*
CCOC1=C2[C@H](c3ccccc3Cl)N(S(=O)(=O)c3ccc(C)cc3)C[C@H]2C(C#N)(C#N)C(C#N)(C#N)C1,nt,nt,nt,26.7µM*,nt,nt
Fc1ccc(-c2nnc(Cc3ccc(Cl)cc3)o2)cc1,-13.2%,38.5%,29.7%,3.4%,64.9%,39.5%
Cn1c(=O)c(-c2ccc(F)cc2)nc2cnc(OCc3ccccc3)nc21,-0.4%,nt,nt,nt,nt,nt
Cc1n[nH]c(C)c1CCC(=O)N/N=C/c1cccc([N+](=O)[O-])c1,2.0%,-7.4%,1.6%,-14.2%,-9.3%,-24.3%
Nc1nc(Sc2c([N+](=O)[O-])cc(C(F)(F)F)cc2[N+](=O)[O-])n[nH]1,31.6µM*,-3.4%,4.8%,2.38µM*,40.4%,-21.2%
COc1cc(C(=O)OCC2CC(c3ccccc3)=NO2)cc(OC)c1OC (stereo unspecified),-1.1%,-14.2%,-0.1%,-14.0%,11.5%,-18.2%
Cc1sc2ncn(CC(=O)N3CCN(c4cccc(Cl)c4)CC3)c(=O)c2c1S(=O)(=O)N1CCC(C)CC1,-0.3%,-10.3%,nt,nt,25.4%,-19.8%
